# Source: PubChem BioAssay
# Shown is part of a subset that was picked to be rich in hits.
# ARNT-TACC3 inh – disruptors of human ARNT/TACC3 interaction | 390,000 compounds, 0.66% hits | AlphaScreen His-ARNT PAS-B/GST-TACC3 binding, luminescence; TACC3 fragment carries E629A point mutation | inhibition, % at 9.99 µM | Q9Y6A5;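 active means mean inhibition of replicates at least 50% and at least half of replicates each reaching 50%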;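 further: 0% = complete ARNT plus TACC3 wells and 100% = ARNT alone without TACC3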
# PDI turbidity – blocks human protein disulfide isomerase activity. P07237. PDI insulin aggregation turbidity, A650, 90 min. AID 588391. inhibition, % at 10 µM. 350,000 compounds, 0.052% hits;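 active means mean inhibition across replicates of 30% or more, whatever share of single replicates reach that level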
# ERp5 block – ERp5 (human) disulfide isomerase inhibition | ERp5 insulin aggregation, absorbance 650 nm, 90 min | AID 651711 | inhibition, % at 9.99 µM | 350,000 compounds, 0.05% hits | Q15084;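 active means mean replicate inhibition above about 25%, with every replicate also reaching it, limit read from the data, passing the limit was not always enough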
# PglD inh – PglD (C. jejuni) enzyme inhibition | AID 602405 | 360,000 compounds, 0.098% hits | inhibition, % at 12.5 µM | purified PglD enzyme, DTNB colorimetric CoA detection; in the data active means inhibition above about 16%, passing the limit was not always enough
# ALR H2O2 inh – human ALR oxidase inhibition via reduced H2O2 | P55789 | purified ALR, DTT oxidation, H2O2 HRP-luminol luminescence | inhibition, % (concentration not given with the values) | 290,000 compounds, 3.8% hits | AID 485317;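 active means mean replicate inhibition above about 79%, with every replicate also reaching it, limit read from the data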
# Target sequence (P55789 whole entry, looked up): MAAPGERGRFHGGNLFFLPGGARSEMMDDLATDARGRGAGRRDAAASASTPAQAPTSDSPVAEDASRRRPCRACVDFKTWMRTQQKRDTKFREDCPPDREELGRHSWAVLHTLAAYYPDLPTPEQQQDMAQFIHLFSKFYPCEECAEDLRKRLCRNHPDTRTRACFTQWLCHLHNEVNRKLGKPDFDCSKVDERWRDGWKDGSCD
# CendR NRP1 mod – NRP-1/CendR interaction modulation. O14786. FAM-RPARPAR peptide binding to NRP-1, fluorescence polarization. inhibition, % at 25 µM. 360,000 compounds, 0.85% hits;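 active means inhibition or corrected inhibition above about 18%, plus a signal ratio from 0.5 to 1.5, limit read from the data, passing the limit was not always enough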
# * = called active by the depositor; ? = inconclusive; nt = not tested or not shown; + = active, no number.
SMILES,ARNT-TACC3 inh,PDI turbidity,ERp5 block,PglD inh,ALR H2O2 inh,CendR NRP1 mod
CCNC(=O)NC(=O)CSc1ccc2ccccc2c1,-7,-9,2,nt,98*,1
O=C(NC(=S)Nc1cccc(F)c1)c1cccc([N+](=O)[O-])c1,-11,1,-3,nt,33,1
O=C(/C=C/c1ccco1)Nc1cccc(C(=O)Nc2ccccc2C(=O)O)c1,3,18,3,-3,95*,-96
CC(C)CC#Cc1cnc2c(c1)C(=O)N([C@H](C)CO)C[C@@H](C)[C@H](CN(C)C(=O)C1CCOCC1)O2,3,nt,2,0,nt,nt
Oc1ccc2[nH]cnc2c1CN1CCCCC1,7,0,nt,-4,18,25*
Cc1cnc(C(=O)OCC(=O)N2CCC(C)CC2)cn1,nt,-3,-3,-6,-3,23*
NC(=O)c1oc2ccccc2c1NC(=O)c1ccc(F)cc1,-11,4,-3,-4,-5,12
CC1=CC(C)(C)N(C(=O)c2ccc(F)cc2)c2cc3c(cc21)OCO3,13,-6,nt,nt,98*,1
CC(C)NC(=O)N1CCCCN2[C@H](CO)[C@H](c3ccc(C#Cc4ccccc4)cc3)[C@@H]2C1,6,nt,-5,5,nt,nt
CS(=O)(=O)c1nc(-c2ccc(F)cc2)cc(C(F)(F)F)n1,2,9,4,nt,nt,-5
O=c1[nH]c(SCc2ccc(Cl)cc2)nc2ccccc12,-3,0,6,nt,-11,11
COc1ccc(C2NC(=S)NC3=C2N2CCC3CC2)cc1 (stereo unspecified),+,-6,4,nt,0,0
C[C@H]1CN([C@@H](C)CO)C(=O)c2cc(NS(C)(=O)=O)ccc2O[C@@H]1CN(C)S(=O)(=O)c1cccs1,2,nt,6,-5,nt,nt
CCOC(=O)c1cc2c(=O)n3ccccc3nc2n(CC2CCCO2)c1=NC(C)=O (stereo unspecified),-3,5,nt,-1,-11,-4
Cc1ccc(S(=O)(=O)Nc2ccc3c(c2)C(=O)N([C@H](C)CO)C[C@@H](C)[C@H](CN(C)C(=O)NC(C)C)O3)cc1,-1,nt,-2,-2,nt,nt
O=C(C[C@H]1C[C@@H]2c3cc(NC(=O)CC4CC4)ccc3O[C@@H]2[C@H](CO)O1)NCc1ccc(-c2ccccc2)cc1,1,nt,-6,-5,nt,nt
CCOC(=O)CSC1=C(C#N)C(=O)NC2(CCCCC2)S1,4,9,nt,4,98*,-6
COC(=O)CSc1nc(SCc2ccc(C)cc2)nc2c1CCCC2,-8,6,nt,5,-10,7
Cc1c(Cc2ccccc2)c(=O)oc2cc(OCc3nn[nH]n3)ccc12,-17,-3,nt,6,98*,-11
O=C(CCN1CCCCO1)N1CCCC(Nc2ccc(F)c(F)c2)C1 (stereo unspecified),3,4,8,-3,23,4
c1ccc(CCn2nnc3ccccc32)cc1,-1,-4,0,nt,-6,9
COc1ccc(OC)c(NC(=O)CCN2CCN(Cc3ccccc3)CC2)c1,-1,-4,nt,4,-52,2
COc1cccc(-c2ccc([C@@H]3[C@@H](CO)N4CCCCN(C(=O)NC(C)C)C[C@@H]34)cc2)c1,12,nt,-9,8,nt,nt
S=c1nc(-c2ccccc2Cl)n(Cc2cccnc2)c2c1CCCC2,-2,2,-4,nt,99*,6
Cc1ccc(S(=O)(=O)N(C)C[C@H]2Oc3ccc(NS(=O)(=O)c4cccs4)cc3CC(=O)N([C@@H](C)CO)C[C@@H]2C)cc1,-7,nt,-1,-1,nt,nt
SMILES,ARNT-TACC3 inh,PDI turbidity,ERp5 block,PglD inh,ALR H2O2 inh,CendR NRP1 mod
Cc1nn(-c2ccccc2)c(C)c1C(=O)OCC(=O)N1c2ccccc2NC(=O)C1(C)C,-4,-5,nt,-4,-8,30*
NS(=O)(=O)c1ccc(NC(=O)/C=C/c2ccco2)cc1,-4,14,?,nt,96*,-23
CC/C(=N\O)c1ccc(O)c(OC)c1,-4,2,nt,-4,99*,10
CC(=O)N(C)C[C@@H]1Oc2cc(-c3ccc(C)cc3)ccc2S(=O)(=O)N([C@H](C)CO)C[C@H]1C,-15,nt,1,-1,nt,nt
Cc1ccc2sc(NNC(=O)c3cc(=O)c4ccccc4o3)nc2c1C,6,9,3,-6,99*,-28
COc1cc(C(=S)N2CCN(c3ccccc3Cl)CC2)cc(O)c1O,8,1,7,nt,99*,8
O=C1C(Cl)=C(NCC2CCCO2)C(=O)N1C1CCCCC1 (stereo unspecified),3,-2,nt,-2,98*,6
CN(C)CC(O)CN(c1ccccc1)c1ccccc1 (stereo unspecified),nt,1,0,-3,99*,-11
CN(CC(=O)N1CCN(c2ccccc2)CC1)S(=O)(=O)c1cnc[nH]1,-8,0,nt,7,98*,8
COc1cc(CNc2ncc(-c3ccc(Br)cc3)n2C)cc(OC)c1OC,5,0,2,-3,91*,-3
O=C(CC1CC1)Nc1ccc2c(c1)[C@H]1C[C@@H](CC(=O)N3CCc4ccccc4C3)O[C@@H](CO)[C@H]1O2,-2,nt,13,0,nt,nt
C[C@H]1CN([C@@H](C)CO)C(=O)c2cccc(NC(=O)c3nc4ccccc4s3)c2O[C@H]1CN(C)S(C)(=O)=O,-1,nt,21,2,nt,nt
O=C(Nc1ccccc1C(=O)O)c1cccc(F)c1,-2,2,nt,1,nt,-6
COCC(=O)N(C[C@H]1N[C@H](CO)[C@H]1c1ccc(C2=CCCC2)cc1)C(C)C,3,nt,nt,0,nt,nt
Fc1ccc(Nc2nc(N3CCOCC3)c3ccccc3n2)cc1,-6,-11,nt,11,93*,3
CCOc1ccc(C2C(C(=O)Nc3ccc(F)cc3)=C(C)Nc3nc(CCCO)nn32)cc1 (stereo unspecified),-8,nt,1,-2,-3,-4
C[C@@H]1CN([C@H](C)CO)C(=O)c2cccc(NC(=O)c3cnccn3)c2O[C@H]1CN(C)S(=O)(=O)c1cccs1,-4,nt,3,0,nt,nt
CN1/C(=C/C(=S)NC(=O)C2(C)CC2(Cl)Cl)C(C)(C)c2ccccc21 (stereo unspecified),48*,-4,1,-4,-3,-29
CC(=O)c1ccc(S(=O)(=O)Nc2ccccc2C(=O)NC2CC2)cc1,-1,0,-5,12,-2,8
C[C@@H]1CN([C@H](C)CO)C(=O)c2cccc(NS(=O)(=O)c3cn(C)cn3)c2O[C@H]1CN(C)S(=O)(=O)c1cccs1,nt,nt,8,-1,nt,nt
O=C(CN1C(=O)CSC1=O)NCc1ccccc1,-6,4,nt,11,0,27*
